According to PubChem BioAssay (Tox21):
Inconclusive results are not listed. Calls of active or inactive are those of the source. Unless noted, calls come from the whole dose curve; as a rule, active = well fitted curve in the direction sought with a large enough effect in the repeat runs; inconclusive = weak or mixed curves; inactive = no such curve, though single readings can be large; an effect the other way counts as inactive or inconclusive.

How the values were obtained:
[1] = qHTS assay to identify small molecule antagonists of the estrogen receptor alpha (ER-alpha) signaling pathway using the BG1 cell line in the presence of 0.1 nM 17-beta-estradiol - cell viability counter screen (AID 1259241); note: nearly all actives have a fitted effect of over 40% in size
Method in brief: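 VM7Luc4E2, 4,000 cells/well, phenol red-free medium + 10% charcoal-stripped FBS; 24 hr plating; cpd + 0.1 nM E2 final, 22 hr 37C/5% CO2; CellTiter-Fluor 30 min, fluorescence.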

[2] = qHTS assay to identify small molecule antagonists of the androgen receptor (AR) signaling pathway using the MDA cell line in the presence of 0.5 nM R1881 - cell viability counter screen (AID 1259242); note: nearly all actives have a fitted effect of over 45% in size
Method in brief: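 Fluorescence from CellTiter-Fluor, which reports protease activity of live cells, was read 30 min after reagent addition to MDA-kb2 cells that had been incubated 16 hr with compound and 0.5 nM R1881.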

[3] = molecular target: Estrogen receptor (Homo sapiens) (UniProt P03372); assay: qHTS assay to identify small molecule antagonists of the estrogen receptor alpha (ER-alpha) signaling pathway using the BG1 cell line in the presence of 0.1 nM 17-beta-estradiol (AID 1259244); note: nearly all actives have a fitted effect of over 50% in size
Method in brief: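 Quantitative high-throughput screen in VM7Luc4E2 cells: compound plus 0.1 nM E2 (final), 22 h, 37C, 5% CO2; ONE-Glo added, 30 min room temperature, luminescence measured.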

[4] = qHTS assay to identify small molecule HDAC inhibitors (AID 1259364); note: nearly all actives have a fitted effect of over 45% in size; note: potency is the fitted concentration of half-maximal effect
Method in brief: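 Endogenous HDAC class I/II activity was measured in wild-type HCT-116 cells by HDAC-Glo luminescence after 2 h compound treatment.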

[5] = qHTS assay to identify small molecule HDAC inhibitors - cell viability counter screen (AID 1259365); note: series mostly up to about 92 µM; nearly all actives have a fitted effect of over 50% in size
Method in brief: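 Luminescence from CellTiter-Glo, developed 30min at room temperature, reports viability of wild-type HCT-116 cells treated 2hr with compounds at 37 C and 5% CO2 after overnight plating.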

[6] = qHTS assay to identify small molecule antagonists of the sonic hedgehog signaling (Shh) pathway - cell viability counter screen (AID 1259367); note: nearly all actives have a fitted effect of over 55% in size
Method in brief: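 Cells: 3T3 Gli1-Luc, 2,000/well, 4 hr pre-incubation. Compounds in DMSO, then conditioned medium. Incubation 24 hr, 37C, 5% CO2. CellTiter-Fluor at 23 hr, 1 hr, fluorescence.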

[7] = qHTS assay to identify small molecule agonists of the sonic hedgehog signaling (Shh) pathway (AID 1259368; calls by dose curve; note: nearly all actives have a fitted effect of over 15% in size; note: potency is the fitted concentration of half-maximal effect)
Method in brief: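 Luminescent signal was taken as a measure of Gli1-controlled luciferase expression in stably transfected NIH/3T3-derived cells that had been treated for 24 hr with compounds delivered in DMSO.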

[8] = qHTS assay to identify small molecule agonists of the sonic hedgehog signaling (Shh) pathway - cell viability counter screen (AID 1259366); note: nearly all actives have a fitted effect of over 50% in size
Method in brief: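 Cytotoxicity counter screen run in the same wells as the Shh reporter assay. NIH/3T3 cells carrying a Gli1 response element–driven luciferase were treated with DMSO-dissolved compounds for 24hr, and live-cell protease activity was measured with CellTiter-Fluor.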

Measured: Potency

Chain of Estrogen receptor (Homo sapiens) (P03372 whole entry, looked up): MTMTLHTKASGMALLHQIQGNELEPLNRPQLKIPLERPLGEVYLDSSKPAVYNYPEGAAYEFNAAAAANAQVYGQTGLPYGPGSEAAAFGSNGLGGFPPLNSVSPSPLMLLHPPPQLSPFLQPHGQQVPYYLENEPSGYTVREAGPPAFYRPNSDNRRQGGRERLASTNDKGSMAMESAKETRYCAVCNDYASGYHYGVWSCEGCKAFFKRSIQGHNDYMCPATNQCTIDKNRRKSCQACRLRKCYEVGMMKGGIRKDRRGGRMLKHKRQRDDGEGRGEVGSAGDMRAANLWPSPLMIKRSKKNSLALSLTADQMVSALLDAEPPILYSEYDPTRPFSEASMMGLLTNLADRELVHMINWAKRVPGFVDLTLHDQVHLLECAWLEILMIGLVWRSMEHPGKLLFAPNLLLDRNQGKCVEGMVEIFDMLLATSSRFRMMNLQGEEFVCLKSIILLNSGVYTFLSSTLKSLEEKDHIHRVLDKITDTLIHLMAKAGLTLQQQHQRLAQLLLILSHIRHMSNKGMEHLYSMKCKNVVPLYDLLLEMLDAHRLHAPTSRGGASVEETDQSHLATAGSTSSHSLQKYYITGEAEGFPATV

CCCCCCCCCCCl
not listed: [8]
inactive: all other assays above

CCOC(=O)Cn1c(=O)sc2cccc(Cl)c21
not listed: [6]
inactive: all other assays above

c1ccc2cnncc2c1
not listed: [8]
inactive: all other assays above

CC(C)(C)CC(C)(C)N
not listed: [4]
inactive: all other assays above

CNC(=O)c1c(I)c(NC(=O)CCCCC(=O)Nc2c(I)c(C(=O)O)c(I)c(C(=O)NC)c2I)c(I)c(C(=O)O)c1I
not listed: [8]
inactive: all other assays above

COCc1ccc(COC)cc1
inactive: all assays above

CCCCC1CCCCC(=O)O1 (stereo not drawn)
not listed: [6]
inactive: all other assays above

CC(C)c1cccc(O)c1
not listed: [8]
inactive: all other assays above

NC(=O)c1c(Cl)cccc1Cl
not listed: [8]
inactive: all other assays above

C=C(C)C(=O)OCCC(C)OC(=O)C(=C)C (stereo not drawn)
not listed: [8]
inactive: all other assays above

CO[Si](CCCNCCC[Si](OC)(OC)OC)(OC)OC
not listed: [6]
inactive: all other assays above

Nc1ccc2cc(S(=O)(=O)O)ccc2c1
inactive: all assays above

CCCCOCC(C)OCC(C)O (stereo not drawn)
inactive: all assays above

O=[N+]([O-])c1ccc(CCO)cc1
not listed: [4]
inactive: all other assays above

O=Cc1ccccc1[N+](=O)[O-]
inactive: all assays above

CCC(C)(C)C1CCC(OC)CC1 (stereo not drawn)
not listed: [8]
inactive: all other assays above

CC(C)(O)C(=O)c1ccc(OCCO)cc1
not listed: [4]
inactive: all other assays above

CCC(=O)/C=C/c1ccc(OC)cc1
active: [4] 24.3 µM
not listed: [6]
inactive: all other assays above

COc1ccc(N=[N+]([O-])c2ccc(OC)cc2)cc1
inactive: [1] | [2] | [3] | [5]
active: [4] 1.08 µM | [7] 0.121 µM

COC(=O)CCCCCCCCC(=O)OC
not listed: [8]
inactive: all other assays above

CC(C)=CC(=O)O
not listed: [6]
inactive: all other assays above

CC1=CC(C)C(C=O)C(C)C1 (stereo not drawn)
not listed: [8]
inactive: all other assays above

CC(C)(O)c1ccccc1
not listed: [8]
inactive: all other assays above

CC(C)(O)Cc1ccccc1
not listed: [8]
inactive: all other assays above

CCCCc1ccc(N)cc1
not listed: [8]
inactive: all other assays above
